Consider 24 compounds from PubChem BioAssay (NCATS).

Records with an inconclusive call do not appear. Active and inactive are the calls of the source. Calls follow the shape of the dose curve; as a rule, active = well fitted inhibition curve with a large enough effect; inconclusive = small, poorly fitted or top-dose-only effect; inactive = flat fitted curve, though single readings scatter.

Assay in all cases: qHTS profiling for inhibitors of Plasmodium falciparum proliferation (AID 504749); also: nearly all actives have a fitted effect of over 60% in size
Common to all, as to details: P. falciparum in erythrocytes, SYBR Green DNA, 72 h; series mostly up to 28.7 µM

The subject of one test is FAB9. In short, it runs like this: (§1)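 SYBR Green fluorescence (ex 485 nm, em 535 nm) reports parasite DNA after 72 h compound exposure of infected red cells at 0.3% parasitemia, 2.5% hematocrit; signal normalized to 0.29 uM artemisinin and vehicle wells.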
A further test deals with GB4. In short, it runs like this: as §1
A further test relates to HB3. The procedure, abridged:
as §1

The next test has as its system ICS. In short, it runs like this: as §1
A further test concerns JCK. The procedure, abridged:
as §1

Another test deals with N140. In short, it runs like this:
as §1

The subject of another test is P93_24. The procedure, abridged:
as §1

In the next test the test system is P94_40. In short, it runs like this:
as §1

A further test concerns PAD. In short, it runs like this: as §1
For a further test, the system named is PC15. In short, it runs like this: as §1
Potency is read from the fitted curve at half-maximal effect.

`O=c1[nH]c(=O)n(Cl)c(=O)n1Cl`: the Potency entry in the test with FAB9, in the test on GB4, with HB3, in the test with ICS, in the test on JCK and in the test on N140 was “inactive” throughout. Further, the Potency entry in the test on P93_24, in the test on P94_40, in the test on PAD and in the test with PC15 was “inactive” each time.

Turning to `CCC1(c2ccccc2)C(=O)NC(=O)NC1=O`, the Potency entry in the test on FAB9, with GB4, in the test with HB3, in the test on ICS, in the test with JCK and in the test on N140 was “inactive” each time. Further, the Potency entry in the test with P93_24, with P94_40, in the test on PAD and in the test with PC15 was “inactive” in each case.

As to `[N-]=[N+]=CC(=O)OCC(N)C(=O)O` (stereo not given), the Potency result in the test with FAB9, in the test on GB4, in the test with HB3, with ICS, with JCK and in the test with N140 was “inactive” in each case. Besides, the Potency entry in the test with P93_24, in the test with P94_40, in the test with PAD and in the test on PC15 was “inactive” in each case.

With `ClC=C(Cl)Cl`, the Potency result in the test with FAB9, in the test with GB4, in the test on HB3, in the test on ICS, in the test on JCK and in the test on N140 was “inactive” each time. Moreover, the Potency result in the test with P93_24, in the test on P94_40, in the test with PAD and with PC15 was “inactive” in each case.

As to `c1csc(C2(N3CCCCC3)CCCCC2)c1`, the Potency result in the test on FAB9, in the test with GB4, in the test on HB3, with ICS, in the test on JCK and with N140 was “inactive” throughout. Moreover, the Potency entry in the test on P93_24, with P94_40, with PAD and in the test with PC15 was “inactive” in each case.

Turning to `O=[N+]([O-])c1cc(I)c(O)c(I)c1`, the Potency entry with FAB9, with GB4, in the test with HB3, with ICS, in the test with JCK and with N140 was “inactive” each time. Moreover, the Potency result with P93_24, with P94_40, in the test on PAD and in the test on PC15 was “inactive” in each case.

For the compound `CC(C)(O)C1C2OC(=O)C1C1(O)CC3OC34C(=O)OC2C14C` (stereo not given), the Potency entry in the test on FAB9, in the test on GB4, in the test on HB3, in the test on ICS, in the test on JCK and in the test on N140 was “inactive” in each case. Moreover, the Potency entry with P93_24, in the test with P94_40, in the test on PAD and in the test on PC15 was “inactive” throughout.

As for `N#CC1(N2CCCCC2)CCCCC1`, the Potency result with FAB9, in the test on GB4, with HB3, in the test on ICS, with JCK and in the test with N140 was “inactive” each time. Besides, the Potency result with P93_24, in the test with P94_40, in the test with PAD and with PC15 was “inactive” throughout.

As for `O=C(CCl)c1ccc(Oc2ccc(C(=O)CCl)cc2)cc1`, the Potency entry in the test with FAB9, in the test with GB4, with HB3, in the test with ICS, in the test on JCK and in the test on N140 was “inactive” throughout. In addition, the Potency result in the test with P93_24, in the test with P94_40, in the test with PAD and in the test with PC15 was “inactive” throughout.

For the compound `CNC1(c2ccccc2Cl)CCCCC1=O` (stereo not given), the Potency result in the test with FAB9, in the test on HB3, with ICS, with JCK, with N140 and with P93_24 was “inactive” throughout. Further, the Potency result in the test with P94_40 and with PC15 was “inactive” throughout. The Potency in the test on GB4 was 12 µM (active).

On to `[O]=[Cr](=[O])([OH])[O][Cr](=[O])(=[O])[OH]`, for which the Potency entry in the test with FAB9, in the test on GB4, in the test on HB3, in the test on ICS, in the test with JCK and with N140 was “inactive” each time. The Potency entry with P93_24, in the test on P94_40, in the test on PAD and with PC15 was “inactive” throughout.

Turning to `O=[N+]([O-])c1ccc(F)c([N+](=O)[O-])c1`, the Potency entry with FAB9, with GB4, with HB3, in the test with ICS, in the test on JCK and in the test on N140 was “inactive” in each case. Besides, the Potency result with P93_24, in the test with P94_40, in the test with PAD and with PC15 was “inactive” each time.

Consider `CCC(N)Cc1c[nH]c2ccccc12` (stereo not given), for which the Potency result in the test on FAB9, in the test on GB4, in the test on HB3, with ICS, in the test on JCK and in the test on N140 was “inactive” each time. The Potency result in the test with P93_24, in the test with P94_40, with PAD and with PC15 was “inactive” each time.

As for `O=C1CC[C@@]2(O)C3Cc4ccc(O)c5c4C2(CCN3CC2CC2)[C@H]1O5` (stereo not given in full), the Potency result in the test with FAB9, with GB4, in the test with HB3, in the test on ICS, in the test on JCK and with N140 was “inactive” in each case. Besides, the Potency result with P93_24, with P94_40, in the test on PAD and in the test with PC15 was “inactive” in each case.

Regarding `CCC1C(C)=NN=C(c2ccc(OC)c(OC)c2)c2cc(OC)c(OC)cc21` (stereo not given), the Potency entry in the test on FAB9, with GB4, with HB3, in the test on JCK, with P94_40 and in the test with PAD was “inactive” in each case. The Potency result in the test with PC15 is “inactive”. Further, in the test with ICS, the Potency is 8.91 µM (active).

Turning to `CCCC(C)(COC(N)=O)COC(=O)NC1CC1` (stereo not given), the Potency result in the test on FAB9, in the test on GB4, in the test with HB3, with ICS, in the test with JCK and with N140 was “inactive” in each case. In addition, the Potency result in the test on P93_24, in the test with P94_40, with PAD and in the test on PC15 was “inactive” throughout.

With `C=CCN1CCC23c4c5ccc(O)c4O[C@H]2C(=O)CC[C@@]3(O)C1C5` (stereo not given in full), the Potency result in the test on FAB9, in the test on GB4, in the test on HB3, with ICS, in the test on JCK and in the test with N140 was “inactive” throughout. The Potency entry in the test on P93_24, with P94_40, in the test on PAD and in the test with PC15 was “inactive” in each case.

As for `CC[N+](C)(CC)CCOC(=O)C(O)(c1ccccc1)c1ccccc1`, the Potency entry in the test on FAB9, with GB4, with HB3, in the test on ICS, in the test with JCK and in the test on N140 was “inactive” each time. Besides, the Potency entry with P93_24, in the test on P94_40, in the test on PAD and with PC15 was “inactive” in each case.

Take `O=C(NC(=O)c1c(F)cccc1F)Nc1ccc(Cl)c(Oc2ncc(C(F)(F)F)cc2Cl)c1`: the Potency entry with FAB9, with GB4, with HB3, in the test on ICS, in the test on JCK and in the test on N140 was “inactive” in each case. Further, the Potency result with P93_24, in the test on P94_40, with PAD and with PC15 was “inactive” in each case.

`C[C@]12CCC(=O)C[C@@H]1CC[C@@H]1[C@@H]2CC[C@]2(C)[C@@H](O)CC[C@@H]12`: the Potency result in the test on FAB9, with GB4, with HB3, in the test on ICS, in the test on JCK and in the test on N140 was “inactive” each time. Further, the Potency result in the test with P93_24, in the test with P94_40, with PAD and with PC15 was “inactive” throughout.

Regarding `C[N+]1(C)C2CCC1CC(OC(=O)c1c[nH]c3ccccc13)C2` (stereo not given), the Potency entry in the test with FAB9, in the test with GB4, with HB3, with ICS, in the test on JCK and with N140 was “inactive” throughout. The Potency entry with P93_24, in the test on P94_40, in the test on PAD and with PC15 was “inactive” each time.

In the case of `O=Cc1ccco1`, the Potency result in the test on FAB9, in the test with GB4, with HB3, in the test on ICS, with JCK and in the test with N140 was “inactive” throughout. Moreover, the Potency result in the test on P93_24, in the test on P94_40, with PAD and in the test on PC15 was “inactive” each time.

As to `C[N+]1(C)CCCCC1COC(=O)C(O)(c1ccccc1)c1ccccc1` (stereo not given), the Potency result in the test on FAB9, in the test with GB4, in the test on HB3, in the test with ICS, in the test on JCK and in the test with N140 was “inactive” in each case. Besides, the Potency result with PAD and with PC15 was “inactive” each time.

Regarding `O=[N+]([O-])c1ccccc1`, the Potency entry in the test on FAB9, in the test on GB4, in the test with HB3, in the test with ICS, in the test on JCK and in the test with N140 was “inactive” each time. The Potency result with P93_24, in the test on P94_40, in the test with PAD and with PC15 was “inactive” throughout.
